From PMC12136788
Whole data set: some 5,800 sequences, median “enrichment r” near 0.68, cut for the highest 2% near 11. Only a sample is shown.

T1: UNK ZnF1-6 (called full-length) (human, UniProt Q9C0B0 30-357)
T1 sequence: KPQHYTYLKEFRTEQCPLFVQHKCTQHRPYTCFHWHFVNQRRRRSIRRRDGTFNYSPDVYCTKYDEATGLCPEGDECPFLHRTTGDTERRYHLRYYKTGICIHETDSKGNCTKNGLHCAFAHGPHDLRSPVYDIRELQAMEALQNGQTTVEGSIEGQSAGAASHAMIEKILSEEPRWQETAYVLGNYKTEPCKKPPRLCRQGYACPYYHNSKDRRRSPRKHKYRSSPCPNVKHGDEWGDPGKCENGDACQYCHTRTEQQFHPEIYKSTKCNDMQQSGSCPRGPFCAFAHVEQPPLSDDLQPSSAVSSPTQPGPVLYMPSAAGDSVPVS

B1: chr8:79641408:79641533:+|CDS|ENSG00000104435|unk|total|mutant (ssRNA)
RNA: GGGAGUUCUACAGUCCGACGAUCCCAGGCUUUUGAGCUGAUCUUGAAGCCACCAUCUCCUAUCUCAGAAGCCCCACGAACUUCCGCUUCUCCAAAGAAGAAAGACCUGUCCCUGGAGGAGAUCCAGAAGAAACUGGAGGCUGCCAACAGAGGAUUGAGCAUCA
B2: ENSG00000107863:be:win_6101|3pUTR|ENSG00000107863|bound_else_gene|NA|bound_elsewhere_windowed (ssRNA)
RNA: GGGAGUUCUACAGUCCGACGAUCGCAAGGUAUUUGUUGCAACUUACUACAUAGCAUAUACCCAAAAUCACUGAAGAAAAUCGCUGGCAUCAGUGUGCAGCAAAUUUGUUCUUUUGGUUUCAUCACUAACAAAAGUGCCUCAUCCAACAGAGGAUUGAGCAUCA
B3: chr14:102081487:102081564:-|3pUTR|ENSG00000080824|msi1_unk|FALSE|overlapping (ssRNA)
RNA: GGGAGUUCUACAGUCCGACGAUCGAAGAUAAGAUUUCUGUCUACUAAGUGAUGCUGUGAUACCUUAGGCACUAAAGCAGAGCUAGUAAUGCUUUUUGAGUUUCAUGUUGGUUUAUUUUCACAGAUUGGGGUAACGUGCACUGUCAACAGAGGAUUGAGCAUCA
B4: chr14:54957033:54957204:-|CDS|ENSG00000198554|control|control|control (ssRNA)
RNA: GGGAGUUCUACAGUCCGACGAUCGCACGUUCAACUAAUAUUUUAGACAAUAUGGGCAAAUCAUCCAAGAAAUCCACUGCACUUAGUCGAACUACAAAUAAUGAAAAGUCUCCCAUUAUAAAGCCUCUGAUUCCAAAGCCGAAGCAACAGAGGAUUGAGCAUCA
B5: chrX:55006554:55006655:+|CDS|ENSG00000169188|unk|FALSE|unique (ssRNA)
RNA: GGGAGUUCUACAGUCCGACGAUCAGGGCGCAAGUGGAUGGACAGCUUGCUCAGUAACUUGGGGUGCCAGUCUGCCUCUCAUGUAGGGCCCUUCAUCGAUAGCUACCGCUGCUUCCAACCAAAGCAGGAGGGGGCCUUCACCUGCAACAGAGGAUUGAGCAUCA
B6: chrX:112630647:112631419:-|three_prime_utr|ENSG00000182508|control|control|control (ssRNA)
RNA: GGGAGUUCUACAGUCCGACGAUCAGAAGAUUGGAGAGGGUGGGAAAGGGGAGGAGGGAGCCCUGAAAAGAGGUACUAAGGAUUAGGCCAUUUGUCAUCUGACUGUCAUUAGCAUAGCCUAGUGUUUGCAUGCUUUUUAAACUACAACAGAGGAUUGAGCAUCA
B7: chr1:173887777:173887878:+|3pUTR|ENSG00000185278|unk|FALSE|unique (ssRNA)
RNA: GGGAGUUCUACAGUCCGACGAUCAAAGAGAUUUGGCAGAGGGACAGGUUGUACCUGCACUGGUGAACCAUCUGUGAGAAUGUUAGUCAUGUGCUCCUUUCCUGAGAUUGCUUUGUGGUAUGUGAAAAGGUGGGUAGAAAAGAACAACAGAGGAUUGAGCAUCA
B8: chr1:93180074:93180188:-|CDS|ENSG00000117500|unk|FALSE|bound_elsewhere (ssRNA)
RNA: GGGAGUUCUACAGUCCGACGAUCCUGGCCGCUCUGCCUCCGGUGCUGCUGCCUGGGGCGGCCGGCUUCACACCUUCCCUCGAUAGCGACUUCACCUUUACCCUUCCCGCCGGCCAGAAGGAGUGCUUCUACCAGCCCAUGCCCCAACAGAGGAUUGAGCAUCA
B9: chr12:76028832:76028933:-|3pUTR|ENSG00000139289|msi1|total|mutant (ssRNA)
RNA: GGGAGUUCUACAGUCCGACGAUCAAAGGAAAAGACUGGAUAAACACAGGAUUUUCAGUAAGAAAACAACCCCAGUCUUGUCUCCGAAGCCACUUGUUGAGGAGUCUGUUGGGGGAAAAAAGAGGAUAUGCUUUUAAAGGCCGACAACAGAGGAUUGAGCAUCA
B10: chr3:27418507:27418620:-|CDS|ENSG00000033867|unk|FALSE|bound_elsewhere (ssRNA)
RNA: GGGAGUUCUACAGUCCGACGAUCUGAUGUAGCUUAUAAAGCAAAAGACAGAAAUGACCUCUUAUCUGGAAUUGAUGAAUUUUUAGAUCAAGUAACUGUCCUACCUCCAGGAGAGUGGGAUCCUUCUAUACGCAUAGAACCACCCAACAGAGGAUUGAGCAUCA
B11: chr11:35619468:35619569:+|CDS|ENSG00000179431|unk|FALSE|unique (ssRNA)
RNA: GGGAGUUCUACAGUCCGACGAUCCCCCCUCCGGGAUGCCGGGGGUGAGCUGGCCAACCUCAGCCAGGCGGAGCUGGUGGACCUAGUACAAUGGACCGACUUAAUCCUUUUCGACUACCUGACGGCCAACUUCGACCGGCUCGUCAACAGAGGAUUGAGCAUCA
B12: chr5:91369659:91369760:-|3pUTR|ENSG00000113369|msi1|total|mutant (ssRNA)
RNA: GGGAGUUCUACAGUCCGACGAUCUCAGCAUUUUCCAAGGUACCAAGUGUACUUAUUUUGUUGUUGUUGUUGUUGUUGUAUUUCCGAAGGAAUUCAGCUCUGAUGUUUUUAAAGAAAACCAGCAUCUCUGAUGUUGCAACAUACCAACAGAGGAUUGAGCAUCA
B13: chr9:35056615:35056731:-|3pUTR|ENSG00000165280|msi1|FALSE|unique (ssRNA)
RNA: GGGAGUUCUACAGUCCGACGAUCCCCUAUCCAACCUGGGUAGGUGGGUAGGGGCCACAGUUGCUGGAUGUUUAUAUAGAGAGUAGGUUGAUUUAUUUUACAUGCUUUUGAGUUAAUGUUGGAAAACUAAUCACAAGCAGUUUCCAACAGAGGAUUGAGCAUCA
B14: chr6:149379354:149379455:+|CDS|ENSG00000055208|msi1|FALSE|bound_elsewhere (ssRNA)
RNA: GGGAGUUCUACAGUCCGACGAUCAGGGGUGGUGUCCCCUACCUUUGAACUUACAAAUCUUCUUAAUCAUCCUGAUCAUUAUGUAGAAACCGAGAAUAUUCAGCACCUCACGGACCCUACAUUAGCACAUGUGGAUAGAAUAAGCAACAGAGGAUUGAGCAUCA
B15: chr17:81921741:81921842:-|3pUTR|ENSG00000197063|msi1|total|mutant (ssRNA)
RNA: GGGAGUUCUACAGUCCGACGAUCAAUUAUAUGUUUAAAAGUUAAAGAAAAAAGAGCUGCAGAGUAUUUAUAAAACUGUCUUUCCGAAAAAAAACAAGCAAGAAGACCAUUUGACCAUAUGAAUGGAAAAGGGAAGAAAGUAUACAACAGAGGAUUGAGCAUCA
B16: chr1:110947961:110948399:-|CDS|ENSG00000121931|control|control|control (ssRNA)
RNA: GGGAGUUCUACAGUCCGACGAUCAAGUCAUUUCUUCAAUAAAAAUUAUACCGAAGAUAUUUUCCCAGUGACACCACCGGAGUUAGAAGAAACCAUUCGAGAUGAAAAAAUAAGAAGACUUAAGCAGGUGCUGAGAGAGAAAGACAACAGAGGAUUGAGCAUCA
B17: chrX:153456492:153456651:-|CDS|ENSG00000213397|control|control|control (ssRNA)
RNA: GGGAGUUCUACAGUCCGACGAUCAUGGAGCACUUCGAGGACACCAGGGAGAAGAACGAGGCCUUGCUGGGGGAGCUCUUCUCUAGCCCCCACCUGCAGAUGCUCCUGAAUCCAGAGUGCGACCCGUGGCCCCUGGACAUGCAGCAACAGAGGAUUGAGCAUCA
B18: ENSG00000130720:stop:overlap|stop_codon|ENSG00000130720|stop_codon|NA|stop_codon (ssRNA)
RNA: GGGAGUUCUACAGUCCGACGAUCGCUGGCAGUACUCACUCAAGUUCUCUGAGAUGAAGAUCCGGCCGGUCCGGGAGGACCGCUAGACUGGUGCACCUUGUCCUUGGCCCUGCUGGUCCCUGUCGCCCCAUCCCCGACCCCACCCAACAGAGGAUUGAGCAUCA
B19: chr3:89481969:89482070:+|3pUTR|ENSG00000044524|msi1|total|mutant (ssRNA)
RNA: GGGAGUUCUACAGUCCGACGAUCAUAUGUGUUUACUUUAAACUUGUCUUUUCAAAAUAUUACUCAGUUUAUGUUGUACAAUGCCGAUGGCCUCUUACUAAUGUAAAAUGAUUUGCCGUGGAAACAUUUAUAUUUUUAUAAUAACAACAGAGGAUUGAGCAUCA
B20: chr4:123402332:123402450:+|CDS|ENSG00000164056|unk|total|mutant (ssRNA)
RNA: GGGAGUUCUACAGUCCGACGAUCGACGAAGGGGAUUCCUAUUCAGAUAAUCCUUGCUCCUGUUCACAAUCACACUGCUGCUCCCGAUACCUGUGUAUGGGAGCCAUGUCUUUAUUUUUACCUUGCUUACUCUGUUAUCCUCCUCAACAGAGGAUUGAGCAUCA
B21: chr1:198253062:198253183:+|CDS|ENSG00000151414|unk|total|mutant (ssRNA)
RNA: GGGAGUUCUACAGUCCGACGAUCAUGGGCUAUAAUACAUCCGCCAACUUUCGAACCGAAAAGAAAAUUGGUCGCGGACAAUUCCGUGAAGUUUACCGAGCAGCCUGUCUCUUGGAUGGAGUACCAGCCGCUUUAAAAAAAGUGCAACAGAGGAUUGAGCAUCA
B22: chr6:144852070:144852171:+|3pUTR|ENSG00000152818|unk|FALSE|unique (ssRNA)
RNA: GGGAGUUCUACAGUCCGACGAUCAAGUCCUUAAUAGUUCUUGAAACUCCUAGUUGUUUUCUUGUUGAAAGCAGACACACAUUUAGUGCACGGCUUAUUUUACCUUUCGGGUGAAAGAUCAGAUGUUUUUAUACCCUUCACUUGCAACAGAGGAUUGAGCAUCA

Each binder was assayed against T1, UNK ZnF1-6 (called full-length) (assay: nsRBNS (natural sequence RNA bind-n-seq); RBNS binding buffer (assumed for nsRBNS): 25 mM Tris pH 7.5, 150 mM KCl, 3 mM MgCl2, 0.01% Triton X-100, 500 ug/ml BSA, 20 U/ml SUPERase-In, 4 C; UNK is unkempt and MSI1 is Musashi-1; names of the RNAs are library labels; protein concentration not given here; high values mean tight binding).
In the case of B1, the binding signal is reported as 0.67 enrichment R. In the case of B2, the binding signal is reported as 0.567 enrichment R. In the case of B3, the binding signal is reported as 0.375 enrichment R. B4 gave a binding signal of 1.02 enrichment R. Work on B5 yielded a binding signal of 0.87 enrichment R. B6 showed a binding signal of 1.14 enrichment R. B7 gave a binding signal of 0.823 enrichment R. With B8 the binding signal was 1.1 enrichment R. B9 showed a binding signal of 0.52 enrichment R. In the case of B10, the binding signal is reported as 0.413 enrichment R. B11 showed a binding signal of 0.618 enrichment R. Binder B12 has a binding signal of 0.292 enrichment R. For B13, the binding signal was 0.815 enrichment R. B14 gave a binding signal of 0.615 enrichment R. Binder B15 has a binding signal of 0.865 enrichment R. With B16 the binding signal was 0.797 enrichment R. For B17, the binding signal was 0.759 enrichment R. B18 showed a binding signal of 1.34 enrichment R. B19 was tested, and the binding signal was 0.702 enrichment R. B20 was tested, and the binding signal was 0.585 enrichment R. B21 showed a binding signal of 0.411 enrichment R. B22 gave a binding signal of 0.969 enrichment R.
